Compound activity (PubChem)
TexasRed fluor: Texas Red fluorescence interference in TRb-SRC2 counter-screen | 280,000 tested, 0.29% active | Potency, µM (highest dose often 106 µM), without a hit: top-dose fluorescence change, negative = quenching | TRb/SRC2 Texas Red total fluorescence interference; active means well fitted curve in either direction with a large enough effect; inconclusive means small, poorly fitted or top-dose-only effect
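Flags fluorescent or light-absorbing compounds by total fluorescence, S + 2P, at 555 nm excitation and 632 nm emission. Mixture: 20 nM Texas Red SRC2 peptide, 0.6 uM human TRb LBD, 1 uM T3, 5% DMSO; compound exposure 5 h at ambient temperature.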
Tau ThT inhib: inhibitors of human tau fibril formation, thioflavin T binding | P10636 | recombinant tau K18 P301L, heparin-induced fibrillization, ThT fluorescence | Potency, µM (titrated, usually from 57.4 µM), inactives show at the top dose activity, negative = inhibition, actives largely listed as inhibitors | 270,000 tested, 2.1% active; further: nearly all actives have a fitted effect of over 55% in size
Target sequence (P10636 561-689 P618L limits assumed): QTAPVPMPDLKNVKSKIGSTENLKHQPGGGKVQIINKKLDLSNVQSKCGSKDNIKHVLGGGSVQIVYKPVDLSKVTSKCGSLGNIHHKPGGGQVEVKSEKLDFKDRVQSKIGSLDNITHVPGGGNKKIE
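Recombinant human tau K18 fragment […] carrying P301L, 15 uM unlabeled plus 0.24 uM Alexa 594-labeled, was fibrillized with 20 uM heparin in 100 mM sodium acetate pH 7 for 6 hr at 37 C; 30 uM ThT fluorescence read after 1 hr.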
TRb SRC2 PPI: disrupts binding of human TR beta to SRC2; TRbeta-SRC2 peptide binding, fluorescence polarization; receptor liganded with 1 µM T3; Potency, µM (doses to about 106 µM), for the others: at the highest dose activity change, negative = inhibition, hits mostly inhibitors; P10828; 280,000 tested, 0.065% active;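 further: plate controls were bound peptide for no effect and peptide without receptor for full effect; nearly all actives have a fitted effect of over 50% in size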
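Compounds were added to 0.6 uM TRb ligand-binding domain and 20 nM Texas Red-labeled SRC2 peptide in Tris buffer containing 1 uM T3, incubated 5 hr at ambient temperature, then read by fluorescence polarization.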
Tau fibril FP: tau fibrillization inhibition (FP) | P10636 | K18 P301L tau heparin fibrillization, Alexa594 FP, 6 h | AID 1468 | Potency, µM (titrated, usually from 57.7 µM), for inactives: at the top dose activity, negative = inhibition, usual class: inhibitors | 280,000 tested, 0.39% active; further: nearly all actives have a fitted effect of over 55% in size
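Compound effects on tau fibrillization are measured by Alexa 594 fluorescence polarization (ex 555, em 632 nm). K18 P301L tau is used at 15 uM with 0.24 uM labeled tracer, and 20 uM heparin induces aggregation over 6 hr at 37 C.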
GoLoco inh red: inhibitors of human Gai1-RGS12 GoLoco interaction (red fluorophore) | Gai1:RGS12 GoLoco peptide FP, rhodamine, 10 min | AID 880 | P63096 | Potency, µM (top dose mostly 61.6 µM), inactives show at the top dose activity, negative = inhibition, actives largely listed as inhibitors | 230,000 tested, 0.44% active; active means well fitted inhibition curve with a large enough effect, not every such curve was filed as active; inactive means no such curve, though single readings can be large or run the other way; further: nearly all actives have a fitted effect of over 30% in size
Target sequence (P63096 whole entry, looked up): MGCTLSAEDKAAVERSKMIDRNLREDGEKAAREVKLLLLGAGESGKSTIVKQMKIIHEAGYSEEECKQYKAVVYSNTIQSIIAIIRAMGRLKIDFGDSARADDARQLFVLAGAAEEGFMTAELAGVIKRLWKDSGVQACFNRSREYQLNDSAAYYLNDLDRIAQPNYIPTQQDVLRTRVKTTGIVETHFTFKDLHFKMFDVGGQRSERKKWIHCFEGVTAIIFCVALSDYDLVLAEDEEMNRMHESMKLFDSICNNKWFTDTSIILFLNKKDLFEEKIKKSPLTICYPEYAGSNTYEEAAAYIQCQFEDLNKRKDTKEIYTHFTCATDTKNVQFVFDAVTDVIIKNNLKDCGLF
Tau fluor cs: counter-screen for tau fibril formation inhibitors; tau K18 P301L Alexa594 fluorescence, heparin fibrillization; Potency, µM (titrated, usually from 57.7 µM), inactives show at the highest dose activity change, negative = decrease; 280,000 tested, 0.93% active; further: nearly all actives have a fitted effect of over 55% in size
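Human tau K18 P301L (15 uM unlabeled, 0.24 uM Alexa 594-labeled) in 100 mM sodium acetate pH 7 with 20 uM heparin, 6 hr at 37 C. ThT 30 uM added, 1 hr ambient; Alexa 594 FP and total fluorescence read at 555/632 nm.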
Starred values were filed as active, the others as inactive; [ ] = another dose, or the depositor's remark. Compounds with a hit are over-represented: about 3.1% of the library has one in this group of screens. Unless noted, the call rests on the fitted dose curve; in most records, active means well fitted curve in the direction sought with a large enough effect; inconclusive means small, poorly fitted or top-dose-only effect, or another doubt; inactive means no such curve, though single readings can be large; an effect the other way counts as inactive or inconclusive. Unless noted, on the % scale 0 is the no-effect control and ±100 the full control effect; potency means the concentration at half of the fitted maximal effect.

Screening C(=N\Nc1nc2ccccc2[nH]1)/c1ccc2c(c1)OCCO2 returned TexasRed fluor -7.6%, Tau ThT inhib 3.98µM*, TRb SRC2 PPI -1.0%, Tau fibril FP 12.1%, GoLoco inh red 16.6% and Tau fluor cs inconclusive.
For COc1ccc2[nH]cc(CCNc3ncncc3-c3ccc4c(c3)OCO4)c2c1 the results were GoLoco inh red 1.7%.
O=C1/C(=C\c2cccnc2)Sc2ccccc21 was read as TexasRed fluor -11.7%, Tau ThT inhib inconclusive, TRb SRC2 PPI 4.4%, Tau fibril FP 13.0%, GoLoco inh red 26.5% and Tau fluor cs -24.7%.
For O=[N+]([O-])c1ccccc1N/N=C/c1cccc(O)c1O the results were TexasRed fluor -5.3%, Tau ThT inhib inconclusive, TRb SRC2 PPI -2.3%, Tau fibril FP 5.6%, GoLoco inh red 5.9% and Tau fluor cs -16.2%.
`C[N+](C)(CC#N)C/C=C\c1ccccc1` gave TexasRed fluor -1.7%, Tau ThT inhib -6.8%, TRb SRC2 PPI 6.9%, Tau fibril FP -9.7%, GoLoco inh red 14.8% and Tau fluor cs -6.5%.
Screening COc1ccccc1C1Nc2cccc3cccc(c23)N1 returned TexasRed fluor -7.8%, Tau ThT inhib 22.4µM*, TRb SRC2 PPI -5.7%, Tau fibril FP -11.8%, GoLoco inh red 15.0% and Tau fluor cs inconclusive.
Screening Cc1cccc[n+]1C1C(c2ccccc2)C(C#N)=C(C(=C=[N-])C#N)NC1(O)C1CC1 (centres undefined) returned TexasRed fluor -5.8%, Tau ThT inhib 17.8µM*, TRb SRC2 PPI 6.9%, Tau fibril FP inconclusive, GoLoco inh red 50.1% and Tau fluor cs inconclusive.
`CCN1CCN(c2cc(C)c3cc(NC(=O)c4cc(OC)c(OC)c(OC)c4)ccc3n2)CC1` gave TexasRed fluor -3.3%, Tau ThT inhib inconclusive, TRb SRC2 PPI 0.9%, Tau fibril FP 11.7% and Tau fluor cs inconclusive.
C/C(=N\Nc1cccc([N+](=O)[O-])c1)c1ccccc1O was read as TexasRed fluor -0.7%, Tau ThT inhib inconclusive, TRb SRC2 PPI 9.0%, Tau fibril FP inconclusive, GoLoco inh red 5.4% and Tau fluor cs 5.01µM*[quencher].
For Cc1ccc2onc(CC(=O)N3CCN(c4cccc(Cl)c4)CC3)c2c1 the results were TexasRed fluor 25.1µM*[quencher], Tau ThT inhib inconclusive, TRb SRC2 PPI -26.9%, Tau fibril FP -4.1% and Tau fluor cs -20.3%.
Screening Cc1cc2ncn(CCC(=O)NC(C)(C)C)c2cc1C returned TexasRed fluor -3.6%, Tau ThT inhib inconclusive, TRb SRC2 PPI -8.0%, Tau fibril FP 1.2%[2.34 µM], GoLoco inh red 5.1% and Tau fluor cs -38.4%.
For CCN(CC)c1ccc(/C=N/NC(=O)c2ccc3nc[nH]c3c2)cc1 the results were TexasRed fluor -6.5%, Tau ThT inhib 2.82µM*, TRb SRC2 PPI 0.3%, Tau fibril FP 6.8%, GoLoco inh red -0.7% and Tau fluor cs inconclusive.
Screening Cc1ccc2[nH]c(-c3cccc(F)c3)cc(=O)c2c1 returned TexasRed fluor 2.0%[201 µM], Tau ThT inhib -17.8%[126 µM], TRb SRC2 PPI 0.4%[201 µM], Tau fibril FP inconclusive, GoLoco inh red 7.9%[88.7 µM] and Tau fluor cs -23.6%[126 µM].
`O=C(CN1c2ccccc2Sc2ccccc21)NNC(=O)Nc1cccc(Cl)c1` gave TexasRed fluor 1.9%, Tau ThT inhib -3.7%, TRb SRC2 PPI 3.3%, Tau fibril FP inconclusive, GoLoco inh red 1.9% and Tau fluor cs 8.91µM*[quencher].
CCOc1ccc(C2C(C(=O)c3ccco3)=C(O)C(=O)N2Cc2cccnc2)cc1OC (centres undefined) was read as TexasRed fluor 0.4%, Tau ThT inhib -13.9%, TRb SRC2 PPI -6.0%, Tau fibril FP -8.3%, GoLoco inh red -15.2% and Tau fluor cs -6.8%.
`C[N+](C)(C)CC/C=C1/c2ccccc2CSc2ccccc21` gave TexasRed fluor 0.2%, Tau ThT inhib -1.2%, TRb SRC2 PPI 10.0%, Tau fibril FP 2.7%, GoLoco inh red 2.24µM* and Tau fluor cs -4.1%.
For COCCNC(=S)N/N=C/c1ccc2c(c1)OCCO2 the results were TexasRed fluor 1.2%, Tau ThT inhib -9.0%, TRb SRC2 PPI -4.1%, Tau fibril FP -0.8%, GoLoco inh red 9.6% and Tau fluor cs -6.2%.
COc1ccc(C2N(c3ccc(C)cc3)CCN2c2ccc(C)cc2)cc1O was read as TexasRed fluor -0.9%, Tau ThT inhib inconclusive, TRb SRC2 PPI 5.0%, Tau fibril FP 11.9%, GoLoco inh red 1.7% and Tau fluor cs 25.1µM*[quencher].
`Cc1[nH]c(C(=O)N/N=C/c2ccc(N(C)C)cc2)c(C)c1C(=O)N/N=C/c1ccc(N(C)C)cc1` gave TexasRed fluor -1.3%, Tau ThT inhib 2.24µM*, TRb SRC2 PPI 2.2%, Tau fibril FP -0.5%, GoLoco inh red 8.9% and Tau fluor cs inconclusive.
For COc1cccc(Cn2c(=O)c(C)nc3cnc(Nc4ccccc4)nc32)c1 the results were GoLoco inh red 112.7%.
Screening FC(F)(F)c1cccc(NC(=S)NCC2COc3ccccc3O2)c1 (centres undefined) returned TexasRed fluor -1.5%, Tau ThT inhib -11.7%, TRb SRC2 PPI 8.9%, Tau fibril FP 25.1µM*, GoLoco inh red -14.5% and Tau fluor cs inconclusive.
`CCN(CC)S(=O)(=O)c1cc(C)ccc1NC(=S)Nc1cccnc1` gave TexasRed fluor 0.0%, Tau ThT inhib 7.9%, TRb SRC2 PPI -5.4%, Tau fibril FP 31.6µM*, GoLoco inh red 3.6% and Tau fluor cs inconclusive.
`CC(C)(C)c1ccc(C(=O)NCC(c2cccnc2)N2CCc3ccccc3C2)cc1` (centres undefined) gave TexasRed fluor 11.2µM*[quencher], Tau ThT inhib inconclusive, TRb SRC2 PPI 2.1%, Tau fibril FP 6.0% and Tau fluor cs inconclusive.
`O=c1c(OC2OC(CO)C(O)C(O)C2O)c(-c2ccc(O)c(O)c2)oc2cc(O)cc(O)c12` (centres undefined) gave TexasRed fluor -16.0%, Tau ThT inhib -18.1%, TRb SRC2 PPI 6.8%, Tau fibril FP 4.4%, GoLoco inh red 8.4% and Tau fluor cs -9.4%.
